Our source for the growth values is PubChem BioAssay (NCI).

Common to all, as to test: NCI-60 one-dose screen, 48 h (100 = growth as untreated, 0 = no growth, -100 = all killed)
Common to all, as to conditions: 10 µM unless noted

Assay [1] relates to T-47D breast.
The test system of assay [2] is BT-549 breast.
In assay [3] the test system is MDA-MB-435 melanoma.
The subject of assay [4] is SW-620 colon.
The test system of assay [5] is MCF7 breast.
Assay [6] deals with HCT-116 colon.
Assay [7] has as its system HCC-2998 colon.
The test system of assay [8] is KM12 colon.

Compounds without any hit were thinned out: in the full panel of roughly 83,000, 20% have a hit.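 Single-dose data. Exposure time 48 hours. Values below 10 considered active.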 Values without a mark were called inactive. Active and inactive are the calls of the source.

On to `O=C(c1ccccc1)N(CCCl)C(=O)N(CCCl)C(=O)c1ccccc1`, for which the growth in assay [1] is 86%; in assay [2], 100%; in assay [3], 102%; in assay [4] it was 110%; in assay [5], 101%; in assay [6] it was 90%. In addition, the growth is 104% in assay [7] and 102% in assay [8].

On to `CC1=CC(=NC(=O)CBr)C=C/C1=N\S(=O)(=O)c1ccccc1`, for which the growth is 12.3% in assay [1]; 65.6% in assay [2]; 43.4% in assay [3]; 17% in assay [4]; 16.3% in assay [5]; 22.8% in assay [6]. In addition, the growth in assay [7] is 110%; in assay [8] it was 106%.

With `O=C(OC12CC3CC(CC(C3)C1)C2)c1ccc(NCc2cc(O)ccc2O)cc1`, the growth was -70% (active) in assay [1]; -81.6% (active) in assay [2]; -46% (active) in assay [3]; -53.8% (active) in assay [4]; 6.06% (active) in assay [5]; -82.9% (active) in assay [6]. For the same compound, the growth in assay [7] is -73.6% (active); in assay [8] it was -60.7% (active).

Consider `O=[n+]1c2ccccc2n([O-])c2cc(Cl)ccc21`, for which the growth in assay [1] was 46.8%; in assay [2], 74.7%; in assay [3], 100%; in assay [4] it was 53.2%; in assay [5], 28.2%; in assay [6], 28.7%. Moreover, the growth was 93.5% in assay [7] and 79% in assay [8].

Turning to `CCCCCCN(CCCCCC)CCCNc1nccc2ccccc12`, the growth in assay [1] is -13.6% (active); in assay [2], 39.7%; in assay [3], 0.549% (active); in assay [4] it was 6.78% (active); in assay [5], -28% (active); in assay [6], 8.24% (active). Also, the growth was -59.4% (active) in assay [7] and 9.96% (active) in assay [8].

Take `O=C1C=CC(=O)N1c1ccc(O)cc1`: the growth in assay [1] is 83.3%; in assay [2], 103%; in assay [3] it was 107%; in assay [4] it was 95.6%; in assay [5], 102%; in assay [6] it was 106%. Further, the results for the growth in assay [7] and in assay [8] were 105% and 109%, respectively.

Take `COC(=O)Nc1nc2ccc(C3(c4ccc(F)cc4)OCCO3)cc2[nH]1`: the growth was 47.1% in assay [1]; 47.5% in assay [2]; -53.3% (active) in assay [3]; 30.7% in assay [4]; 15.7% in assay [5]; 25.2% in assay [6]. In addition, the growth in assay [7] is 16.7%; in assay [8], 25.6%.

As for `O=C(/C=C/c1ccccc1)c1ccccc1O`, the growth in assay [1] was 62.6%; in assay [2], 70.5%; in assay [3], 80.6%; in assay [4], 75.1%; in assay [5], 26.7%; in assay [6], 62.9%. Besides, the growth in assay [7] was 96.3%; in assay [8] it was 28.2%.

Turning to `COc1cc(/C=C/C(=O)CC(=O)/C=C/c2ccc(O)c(OC)c2)ccc1O`, the growth in assay [1] is 50.7%; in assay [2], 13.9%; in assay [3], 1.75% (active); in assay [4] it was 23.1%; in assay [5] it was 17%; in assay [6], 0.952% (active). The growth in assay [7] is -74.8% (active); in assay [8] it was 0.643% (active).

`CCC(=O)c1cc([N+](=O)[O-])c(Br)s1`: the growth in assay [1] is -46.2% (active); in assay [2], 108%; in assay [3], 96.9%; in assay [4], 35.4%; in assay [5] it was 62.6%; in assay [6] it was 1.06% (active). Moreover, the growth in assay [7] is 92.7%; in assay [8] it was 93.8%.

For `COc1ccc2c(c1OC)OCC(CN(C)C)C2=O` (stereo unspecified), the growth in assay [1] was 69.5%; in assay [2], 82.4%; in assay [3], 96.1%; in assay [4], -78.3% (active); in assay [5], 75%; in assay [6], 77.6%. Also, the growth in assay [7] is 105%; in assay [8], 96.8%.

For `N#CC1c2ccccc2C=CN1C(=O)CCCl` (stereo unspecified), the growth in assay [1] was 52.4%; in assay [2], 92.1%; in assay [3], 94%; in assay [4], 55.8%; in assay [5] it was 24.8%; in assay [6], 84.1%. For the same compound, the growth in assay [7] is 110%; in assay [8] it was 86.4%.

Consider `CN(C)c1ccc(/C=C/c2ccnc3ccccc23)cc1`, for which the growth was 43.1% in assay [1]; 20.2% in assay [2]; 2.49% (active) in assay [3]; 26.9% in assay [4]; 19.9% in assay [5]; 24.8% in assay [6]. In addition, the figures for the growth in assay [7] and in assay [8] were 72.1% and 29.9%, respectively.

Take `NC(=S)Nc1ccc2c(c1)Cc1ccccc1-2`: the growth in assay [1] is 81.9%; in assay [2] it was 79.4%; in assay [3], 110%; in assay [4], 94.7%; in assay [5], 70.1%; in assay [6] it was 94.8%. The growth in assay [7] is 97.6%; in assay [8], 95.1%.

`O=C(O)c1ccc2c(c1)C(=O)c1ccccc1C2=O`: the growth was 99.7% in assay [1]; 107% in assay [2]; 102% in assay [3]; 97% in assay [4]; 97.7% in assay [5]; 106% in assay [6]. Besides, the growth in assay [7] is 104%; in assay [8], 98.9%.

Regarding `COc1cc(NCc2ccc3nc(N)nc(N)c3c2C)cc(OC)c1OC` (tested in a mixture with another compound), the growth is 47.1% in assay [1]; 56.1% in assay [2]; 33.1% in assay [3]; 32.4% in assay [4]; 21.3% in assay [5]; 20.6% in assay [6]. The results for the growth in assay [7] and in assay [8] were 14.3% and 14.8%, respectively.

`CCCCCCCCCCCC[N+]1(CCCCCCCCCCCC)CCCC(C)C1` (stereo unspecified): the growth was -78.6% (active) in assay [1]; -72.2% (active) in assay [2]; -58.7% (active) in assay [3]; -65.4% (active) in assay [4]; -88.9% (active) in assay [5]; -97.2% (active) in assay [6]. Further, the growth is -96.6% (active) in assay [7] and -96.3% (active) in assay [8].

With `Cc1cccc2c(N)c3ccccc3nc12`, the growth in assay [1] is -2.75% (active); in assay [2], 14%; in assay [3], -12.1% (active); in assay [4], 0.0537% (active); in assay [5], 5.35% (active); in assay [6], 0.783% (active). Moreover, the growth was 2.09% (active) in assay [7] and 9.35% (active) in assay [8].

Turning to `Clc1ccc(Cc2nc3ccccc3s2)cc1`, the growth in assay [1] is 79.6%; in assay [2] it was 86.7%; in assay [3] it was 92.5%; in assay [4], 101%; in assay [5], 77.4%; in assay [6] it was 97.8%. Besides, the growth in assay [7] was 103%; in assay [8], 93.2%.

For the compound `c1ccc2sc(SSN3CC4CCC(CC4)C3)nc2c1`, the growth was 96.5% in assay [1]; 126% in assay [2]; 108% in assay [3]; 110% in assay [4]; 107% in assay [5]; 103% in assay [6]. Besides, the growth is 123% in assay [7] and 145% in assay [8].

As for `CCN1CCCC(Nc2cc(C)nc(/N=C(/N)Nc3ccc(Cl)c(Cl)c3)n2)C1` (stereo unspecified), the growth in assay [1] was -49.2% (active); in assay [2] it was -59.5% (active); in assay [3], -51.7% (active); in assay [4], -59.3% (active); in assay [5], -73.5% (active); in assay [6], -54.9% (active). The growth in assay [7] is -71.5% (active); in assay [8], -14.8% (active).

In the case of `COC(=O)C(=[N+]=[N-])C(=O)c1ccc([N+](=O)[O-])o1`, the growth was 89.7% in assay [1]; 101% in assay [2]; 103% in assay [3]; 44% in assay [4]; 65.1% in assay [5]; 73.4% in assay [6]. In addition, the growth was 107% in assay [7] and 94.9% in assay [8].

On to `CCOc1ccc(C(CN2CCOCC2)C(C)=O)cc1OC` (stereo unspecified), for which the growth was 33.2% in assay [1]; 91.2% in assay [2]; 97.6% in assay [3]; 60% in assay [4]; 13.4% in assay [5]; 97.3% in assay [6]. The growth in assay [7] was 115%; in assay [8] it was 93.3%.

As to `CC(C)c1ccc(C(=O)OC2CCCC2)cc1`, the growth in assay [1] is 91.2%; in assay [2], 97.5%; in assay [3], 101%; in assay [4], 99.7%; in assay [5], 95.7%; in assay [6] it was 92.3%. The growth is 99% in assay [7] and 99.9% in assay [8].

Turning to `O=C1C=CC(=O)N1c1cc(Cl)c(Cl)cc1Cl`, the growth in assay [1] is 103%; in assay [2], 97.9%; in assay [3] it was 106%; in assay [4], 110%; in assay [5] it was 87.8%; in assay [6], 90%. Besides, the growth is 103% in assay [7] and 106% in assay [8].

In the case of `Nc1nc(N)c2cc(Sc3cccc(C(F)(F)F)c3)ccc2n1`, the growth in assay [1] is 45%; in assay [2] it was 50.3%; in assay [3], 28.8%; in assay [4], 22.5%; in assay [5], 23.9%; in assay [6], 15%. The growth in assay [7] is -57.2% (active); in assay [8], 24.8%.

On to `Cc1ccc2c(c1)sc(-c1ccc(N(C)C)cc1)[n+]2C`, for which the growth is 1.38% (active) in assay [1]; 11.9% in assay [2]; 9.68% (active) in assay [3]; 12.3% in assay [4]; 3.8% (active) in assay [5]; -8.72% (active) in assay [6]. Also, the growth in assay [7] is 2.49% (active); in assay [8], 5.09% (active).

On to `CCCCCCCCCCCC[n+]1ccc(CCCCCCCCC)cc1`, for which the growth in assay [1] was -62.3% (active); in assay [2], -27.3% (active); in assay [3], -85.5% (active); in assay [4], -67% (active); in assay [5], -5.44% (active); in assay [6] it was -91% (active). The growth in assay [7] is -79.5% (active); in assay [8], -74.4% (active).

For the compound `CCOc1ccc2c(c1)/C(=C\C=C\C1CC(C)C3CC(OCC)CCC3N1CC)CC(C)N2CC` (stereo unspecified), the growth in assay [1] is 9.32% (active); in assay [2] it was 0.574% (active); in assay [3], -20.6% (active); in assay [4] it was 17.1%; in assay [5], 3.06% (active); in assay [6], 10.7%. Also, the growth in assay [7] was 28.5%; in assay [8], 0.998% (active).

Consider `CC(C)(C)c1ccc(O)c(Br)c1`, for which the growth was 103% in assay [1]; 102% in assay [2]; 92.1% in assay [3]; 92.4% in assay [4]; 95.3% in assay [5]; 93.2% in assay [6]. In addition, the growth in assay [7] was 98%; in assay [8], 104%.

Take `CCCc1cc(=O)oc2c3c(c4c(c12)OC(C)(C)CC4)OC(C)[C@H](C)[C@@H]3O` (stereo partly specified): the growth in assay [1] is 67.9%; in assay [2], 108%; in assay [3], 112%; in assay [4] it was 84.3%; in assay [5] it was 70%; in assay [7], 116%. Moreover, in assay [8], the growth was 97.8%.

`CC(=O)OC1CC2CCC1(C)C2(C)C` (stereo unspecified): the growth is 99.2% in assay [1]; 112% in assay [2]; 96.4% in assay [3]; 98.1% in assay [4]; 103% in assay [5]; 108% in assay [7]. Moreover, in assay [8], the growth is 104%.

Consider `CN1CSC(=S)N(Cc2ccccc2)C1`, for which the growth in assay [1] was 43.1%; in assay [2], 80.3%; in assay [3], 77.9%; in assay [4], 35.4%; in assay [5], 33.5%; in assay [6] it was 25.9%. In addition, the growth in assay [8] was 40.8%.
